Measured values: PubChem BioAssay (NCATS)
Unmarked numbers belong to inactive results. Inconclusive results are not listed. Where a call stands in place of a potency, no number is given. The source made the active and inactive calls. Unless noted, calls follow the shape of the dose curve; as a rule, active = well fitted curve in the direction sought with a large enough effect; inconclusive = small, poorly fitted or top-dose-only effect, or another doubt; inactive = no such curve, though single readings can be large; an effect the other way counts as inactive or inconclusive.

How the values were obtained:
UISO = assay: qHTS assay to identify novel small-molecules to repurpose for Merkel cell carcinoma treatment (AID 1296009); settings: MCC and control cell lines, CellTiter-Glo viability, 72 h; series mostly up to 46 µM; also: nearly all actives have a fitted effect of over 60% in size; also: potency is read from the fitted curve at half-maximal effect
Procedure, shortened: (§1)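 After compound transfer in DMSO, plates were kept 72 hr at 37 degree celsius. Luminescent ATP signal from CellTiter-Glo served as viability measure, normalized against DMSO and no-cell controls.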

WaGa = assay: as above; settings: MCC and control cell lines, CellTiter-Glo viability, 72 h; series mostly up to 46 µM
Procedure, shortened: as §1

C33A = assay: Primary qHTS to identify gynecologic anti-cancer compounds using libraries of approved drugs and bioactive compounds (AID 1345084); settings: Gynecologic cancer cell panel viability, ATPlite luminescence, 48 h; series mostly up to 57.5 µM; also: nearly all actives have a fitted effect of over 55% in size; also: potency is read from the fitted curve at half-maximal effect
Procedure, shortened: (§2)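 Cells, 1,000 per well, were allowed to settle for 16 h at 37 C before compound addition. Five concentrations were tested for 48 h, and viability was read by ATPlite luminescence after 15 min at room temperature.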

CASKI = assay: as above; settings: Gynecologic cancer cell panel viability, ATPlite luminescence, 48 h; series mostly up to 57.5 µM
Procedure, shortened: as §2

Es-2 = assay: as above; settings: Gynecologic cancer cell panel viability, ATPlite luminescence, 48 h; series mostly up to 57.5 µM
Procedure, shortened: as §2

HeLa = assay: as above; settings: Gynecologic cancer cell panel viability, ATPlite luminescence, 48 h; series mostly up to 57.5 µM
Procedure, shortened: as §2

Hek293T = assay: as above; settings: Gynecologic cancer cell panel viability, ATPlite luminescence, 48 h, control line for the selectivity index; series mostly up to 57.5 µM
Procedure, shortened: as §2

JEG-3 = assay: as above; settings: Gynecologic cancer cell panel viability, ATPlite luminescence, 48 h; series mostly up to 57.5 µM
Procedure, shortened: as §2

OV90 = assay: as above; settings: Gynecologic cancer cell panel viability, ATPlite luminescence, 48 h; series mostly up to 57.5 µM
Procedure, shortened: as §2

PA-1 = assay: as above; settings: Gynecologic cancer cell panel viability, ATPlite luminescence, 48 h; series mostly up to 57.5 µM
Procedure, shortened: as §2

SKOV3 = assay: as above; settings: Gynecologic cancer cell panel viability, ATPlite luminescence, 48 h; series mostly up to 57.5 µM
Procedure, shortened: as §2

Tov-21-G = assay: as above; settings: Gynecologic cancer cell panel viability, ATPlite luminescence, 48 h; series mostly up to 57.5 µM
Procedure, shortened: as §2

Tov112D = assay: as above; settings: Gynecologic cancer cell panel viability, ATPlite luminescence, 48 h; series mostly up to 57.5 µM
Procedure, shortened: as §2

astro = assay: Drug repurposing screens with cells derived from glioblastoma tumor samples (AID 1345199); settings: viability, ATP luminescence, 48 h; series mostly up to 45.9 µM; also: nearly all actives have a fitted effect of over 40% in size; also: potency is read from the fitted curve at half-maximal effect
Procedure, shortened: (§3)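 Four patient lines of CD133+ GBM neurospheres were screened at several concentrations; hits were retested in those lines plus three slower-growing GBM lines, using 48-hour treatment and ATP-based viability.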

[1] = qHTS assay for small molecule activators of the human pregnane X receptor (PXR) signaling pathway (AID 720659; call rule not given here)
[2] = target: Nuclear receptor subfamily 1 group I member 2 (Rattus norvegicus) (UniProt Q9R1A7); assay: qHTS assay for small molecule activators of the rat pregnane X receptor (rPXR) signaling pathway (AID 651751; call rule not given here); settings: rPXR reporter cells, luciferase (One-Glo), 24 h
Sequence of Nuclear receptor subfamily 1 group I member 2 (Rattus norvegicus) (Q9R1A7 whole entry, looked up): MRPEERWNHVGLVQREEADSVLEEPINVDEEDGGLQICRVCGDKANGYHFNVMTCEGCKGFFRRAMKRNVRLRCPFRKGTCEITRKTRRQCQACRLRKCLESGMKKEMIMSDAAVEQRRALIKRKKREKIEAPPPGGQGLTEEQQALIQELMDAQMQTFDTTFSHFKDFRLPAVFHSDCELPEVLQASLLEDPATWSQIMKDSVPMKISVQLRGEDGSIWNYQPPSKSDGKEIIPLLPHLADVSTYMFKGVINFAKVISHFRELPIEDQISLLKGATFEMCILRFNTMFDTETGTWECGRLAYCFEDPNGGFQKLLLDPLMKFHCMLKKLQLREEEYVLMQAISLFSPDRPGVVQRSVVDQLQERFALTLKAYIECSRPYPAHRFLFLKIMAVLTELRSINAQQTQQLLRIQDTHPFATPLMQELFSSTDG

CAOV3 = assay: Primary qHTS to identify gynecologic anti-cancer compounds using libraries of approved drugs and bioactive compounds (AID 1345084); settings: Gynecologic cancer cell panel viability, ATPlite luminescence, 48 h; series mostly up to 57.5 µM; also: nearly all actives have a fitted effect of over 55% in size; also: potency is read from the fitted curve at half-maximal effect
Procedure, shortened: as §2

[3] = Drug repurposing screens with cells derived from glioblastoma tumor samples (AID 1345199); settings: GBM patient neurospheres viability, ATP luminescence, 48 h; for activity, negative = cell killing: at 45.9 µM (top of the series); also: potency is read from the fitted curve at half-maximal effect; as to all read-outs here: nearly all actives have a fitted effect of over 40% in size
Procedure, shortened: as §3

Compound	Potency (UISO)	Potency (WaGa)	Potency (C33A)	Potency (CASKI)	Potency (Es-2)	Potency (HeLa)	Potency (Hek293T)	Potency (JEG-3)	Potency (OV90)	Potency (PA-1)	Potency (SKOV3)	Potency (Tov-21-G)	Potency (Tov112D)	Potency (astro)	outcome [1]	max response [2] [%]	Potency (CAOV3)	activity, negative = cell killing ([3]; tumour line B) [%]	activity, negative = cell killing ([3]; tumour line D) [%]	Potency ([3]; tumour line A)
C/C=C(/C(=C/C)c1ccc(OC(C)=O)cc1)c1ccc(OC(C)=O)cc1	inactive	inactive	inactive	inactive	inactive	inactive	inactive	inactive	inactive	inactive	inactive	inactive	inactive							
CCCCCCCCCCCCCCCC[n+]1ccccc1	1.68 µM (active)	2.11 µM (active)	17.8 µM (active)	7.94 µM (active)	17.8 µM (active)		8.91 µM (active)		31.6 µM (active)			31.6 µM (active)		3.16 µM (active)	inactive					
CC1(C)O[C@@H]2C[C@H]3[C@@H]4C[C@H](F)C5=CC(=O)C=C[C@]5(C)[C@@]4(F)[C@@H](O)C[C@]3(C)[C@]2(C(=O)CO)O1	inactive	inactive	inactive	inactive	inactive	inactive	inactive	inactive	inactive	inactive	inactive	inactive	inactive							
CCCCCCCCCCCC[N+](C)(C)Cc1ccccc1	1.19 µM (active)	1.88 µM (active)	2.51 µM (active)	2.24 µM (active)	7.94 µM (active)	10 µM (active)	15.8 µM (active)		14.1 µM (active)	8.91 µM (active)	3.16 µM (active)	7.94 µM (active)	25.1 µM (active)	11.2 µM (active)	inactive	0.668				
CC(C)OC(=O)c1cc2c(OCC(O)CNC(C)(C)C)cccc2[nH]1 (stereo not drawn)	inactive	inactive	inactive	inactive	inactive			inactive		inactive		inactive	inactive							
CC1CC(=O)NN=C1c1ccc(NCC(C)(C)NCC(O)COc2cc(Cl)ccc2C#N)cc1 (stereo not drawn)	inactive	inactive		inactive	inactive	inactive	inactive	inactive	inactive	inactive	inactive	inactive	inactive	inactive			inactive	-23.3	-27.2	1.78 µM (active)
CC(=O)N(CC(=O)N(C)C)c1ccccc1	inactive	inactive	inactive		inactive	inactive	inactive				inactive	inactive								
O=C1c2ccccc2CCc2ccccc21	inactive	inactive	inactive	inactive	inactive	inactive	inactive	inactive	inactive	inactive	inactive	inactive	inactive							
